According to PubChem BioAssay (NCATS):
Records with an inconclusive call do not appear. Where a call stands in place of a potency, no number is given. Calls of active or inactive are those of the source. Unless noted, calls come from the whole dose curve; as a rule, active = well fitted curve in the direction sought with a large enough effect; inconclusive = small, poorly fitted or top-dose-only effect, or another doubt; inactive = no such curve, though single readings can be large; an effect the other way counts as inactive or inconclusive.

How the values were obtained:
[1] = qHTS for Inhibitors of the Functional Ribonucleoprotein Complex (vRNP) of Lassa (LASV) Arenavirus: LASV Primary Screen - GLuc reporter signal (AID 1347082; calls by dose curve; tested in HEK293 reporter line; note: series mostly up to about 57 µM; nearly all actives have a fitted effect of over 60% in size)
[2] = qHTS for Inhibitors of the Functional Ribonucleoprotein Complex (vRNP) of Lassa (LASV) Arenavirus: Viability assay - alamar blue signal for LASV Primary Screen (AID 1347083; calls by dose curve; tested in HEK293 reporter line; note: series mostly up to about 57 µM; nearly all actives have a fitted effect of over 80% in size)
[3] = qHTS for Inhibitors of the Functional Ribonucleoprotein Complex (vRNP) of Lymphocytic Choriomeningitis Arenaviruses (LCMV): Viability assay - alamar blue signal for LCMV Primary Screen (AID 1347085; calls by dose curve; tested in HEK293 reporter line; note: series mostly up to about 57 µM; nearly all actives have a fitted effect of over 80% in size)
[4] = target: Nucleoprotein (Lymphocytic choriomeningitis virus (strain Armstrong)) (UniProt P09992); assay: qHTS for Inhibitors of the Functional Ribonucleoprotein Complex (vRNP) of Lymphocytic Choriomeningitis Arenaviruses (LCMV): LCMV Primary Screen - GLuc reporter signal (AID 1347086; calls by dose curve; note: series mostly up to about 57 µM; nearly all actives have a fitted effect of over 70% in size)
[5] = qHTS of pediatric cancer cell lines to identify multiple opportunities for drug repurposing: Primary screen for TC32 cells (AID 1347089); note: nearly all actives have a fitted effect of over 60% in size
Procedure, shortened: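 Luminescent CellTiter-Glo read-out of metabolically active TC32 cells after 48 h compound exposure. Primary: MIPE 11-point, 0.78 nM–46 µM; NPC 8-point, 0.59 nM–46 µM. Confirmatory: 11-point dilutions.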

[6] = qHTS of pediatric cancer cell lines to identify multiple opportunities for drug repurposing: Primary screen for DAOY cells (AID 1347090); note: series mostly up to about 46 µM; nearly all actives have a fitted effect of over 55% in size
Procedure, shortened: (§1)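 Cell viability, CellTiter-Glo luminescence; 500-1,000 cells/well, 8- or 11-point titration, 48 h compound exposure at 37 degrees C, 5% CO2. Controls: DMSO neutral, bortezomib 2.3 µM final as positive.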

[7] = qHTS of pediatric cancer cell lines to identify multiple opportunities for drug repurposing: Primary screen for A673 cells (AID 1347092); note: nearly all actives have a fitted effect of over 45% in size
Procedure, shortened: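 A673 cells (500-1,000 cells/well in growth media) were pre-incubated 5 h at 37 degrees C, then exposed to compounds for 48 h. Viability was read as CellTiter-Glo luminescence; concentration-response curves came directly from the primary screen.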

[8] = qHTS of pediatric cancer cell lines to identify multiple opportunities for drug repurposing: Primary screen for SK-N-MC cells (AID 1347093); note: potency is the fitted concentration of half-maximal effect
Procedure, shortened: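 Metabolically active cells were quantified by ATP-dependent luminescence (CellTiter-Glo, 15 min at room temperature) following 48 h treatment. Cells had been plated at 500-1,000 per well and settled for 5 h beforehand.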

[9] = qHTS of pediatric cancer cell lines to identify multiple opportunities for drug repurposing: Primary screen for SJ-GBM2 cells (AID 1347091); note: potency is the fitted concentration of half-maximal effect
Procedure, shortened: as §1

Sequence of Nucleoprotein (Lymphocytic choriomeningitis virus (strain Armstrong)) (P09992 whole entry, looked up): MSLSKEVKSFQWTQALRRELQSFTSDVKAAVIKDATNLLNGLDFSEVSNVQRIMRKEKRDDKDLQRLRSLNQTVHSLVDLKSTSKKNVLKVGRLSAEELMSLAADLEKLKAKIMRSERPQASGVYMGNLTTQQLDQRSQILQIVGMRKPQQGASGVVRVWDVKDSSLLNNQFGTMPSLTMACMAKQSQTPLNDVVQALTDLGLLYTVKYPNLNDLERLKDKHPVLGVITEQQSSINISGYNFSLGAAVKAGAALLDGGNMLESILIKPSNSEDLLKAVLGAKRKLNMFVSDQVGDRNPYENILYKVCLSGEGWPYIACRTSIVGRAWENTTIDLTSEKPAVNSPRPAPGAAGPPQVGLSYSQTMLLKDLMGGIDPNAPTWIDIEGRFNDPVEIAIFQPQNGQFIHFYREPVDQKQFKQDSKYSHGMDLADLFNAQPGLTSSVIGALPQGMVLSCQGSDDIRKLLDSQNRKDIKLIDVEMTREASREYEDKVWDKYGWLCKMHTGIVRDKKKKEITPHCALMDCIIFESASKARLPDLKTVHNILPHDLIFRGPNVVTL

C[C@]12CC[C@H]3[C@@H](CCC4=CC(=O)CC[C@@H]43)[C@@H]1CC[C@@H]2OC(=O)CCc1ccco1
Potency [1]: inactive | Potency [2]: inactive | Potency [3]: inactive | Potency [4]: inactive | Potency [5]: inactive | Potency [6]: inactive | Potency [7]: inactive | Potency [8]: inactive

CN1C(=O)COc2c(C(=O)NC3CN4CCC3CC4)cc(Cl)cc21 (configuration not stated)
Potency [1]: inactive | Potency [2]: inactive | Potency [3]: inactive | Potency [4]: inactive | Potency [5]: inactive | Potency [6]: inactive | Potency [9]: inactive | Potency [7]: inactive | Potency [8]: inactive

CC(=O)NC1CCSC1=O (configuration not stated)
Potency [1]: inactive | Potency [2]: inactive | Potency [3]: inactive | Potency [4]: inactive | Potency [5]: inactive | Potency [9]: inactive | Potency [7]: inactive | Potency [8]: inactive

c1ccc(N2CCNCC2)cc1
Potency [1]: inactive | Potency [2]: inactive | Potency [3]: inactive | Potency [4]: inactive | Potency [5]: inactive | Potency [9]: inactive | Potency [7]: inactive

C[C@]12CC[C@H]3[C@@H](CCC4=CC(=O)CC[C@@H]43)[C@@H]1CC[C@@H]2OC(=O)CCC1CCCCC1
Potency [1]: inactive | Potency [2]: inactive | Potency [3]: inactive | Potency [4]: inactive | Potency [5]: inactive | Potency [6]: inactive | Potency [7]: inactive

COc1cccc([C@@]2(O)CCCC[C@@H]2CN(C)C)c1
Potency [1]: inactive | Potency [2]: inactive | Potency [3]: inactive | Potency [4]: inactive | Potency [5]: inactive | Potency [6]: inactive | Potency [9]: inactive | Potency [7]: inactive | Potency [8]: inactive

Clc1ccc(C(c2ccc(Cl)cc2)C(Cl)(Cl)Cl)cc1
Potency [1]: inactive | Potency [2]: inactive | Potency [3]: inactive | Potency [4]: inactive | Potency [5]: inactive | Potency [9]: inactive | Potency [8]: 5.31 µM (active)

Cc1c(N)nc([C@H](CC(N)=O)NC[C@H](N)C(N)=O)nc1C(=O)N[C@H](C(=O)N[C@H](C)[C@@H](O)[C@H](C)C(=O)N[C@H](C(=O)NCCc1nc(-c2nc(C(=O)NCCCCN=C(N)N)cs2)cs1)[C@@H](C)O)[C@@H](O[C@@H]1O[C@@H](CO)[C@@H](O)[C@H](O)[C@@H]1O[C@H]1O[C@H](CO)[C@@H](O)[C@H](OC(N)=O)[C@@H]1O)c1cnc[nH]1
Potency [1]: inactive | Potency [2]: inactive | Potency [4]: inactive

COP(=S)(OC)Oc1ccc(S(=O)(=O)N(C)C)cc1
Potency [1]: inactive | Potency [2]: inactive | Potency [3]: inactive | Potency [4]: inactive | Potency [9]: inactive | Potency [7]: inactive | Potency [8]: inactive

COc1cccc(C(=O)CCN[C@@H](C)[C@H](O)c2ccccc2)c1
Potency [1]: inactive | Potency [2]: inactive | Potency [3]: inactive | Potency [4]: inactive | Potency [9]: inactive

C[C@H](N)C(=O)c1ccccc1
Potency [1]: inactive | Potency [2]: inactive | Potency [3]: inactive | Potency [4]: inactive | Potency [6]: inactive | Potency [9]: inactive | Potency [7]: inactive | Potency [8]: inactive

NC(=O)CS(=O)C(c1ccccc1)c1ccccc1 (configuration not stated)
Potency [1]: inactive | Potency [2]: inactive | Potency [3]: inactive | Potency [4]: inactive | Potency [9]: inactive | Potency [7]: inactive | Potency [8]: inactive

CCN(CC)CCc1c[nH]c2ccccc12
Potency [1]: inactive | Potency [2]: inactive | Potency [3]: inactive | Potency [4]: inactive | Potency [6]: inactive | Potency [9]: inactive | Potency [7]: inactive | Potency [8]: inactive

NNc1ccccc1
Potency [1]: inactive | Potency [2]: inactive | Potency [3]: inactive | Potency [4]: inactive | Potency [6]: inactive | Potency [9]: inactive | Potency [7]: inactive | Potency [8]: inactive

COc1cc(CC(C)N)cc(OC)c1OC (configuration not stated)
Potency [1]: inactive | Potency [2]: inactive | Potency [3]: inactive | Potency [4]: inactive | Potency [9]: inactive | Potency [7]: inactive | Potency [8]: inactive

CCCCCCCCCC(=O)O[C@H]1CC[C@H]2[C@@H]3CCC4=CC(=O)CC[C@@H]4[C@H]3CC[C@]12C
Potency [1]: inactive | Potency [2]: inactive | Potency [3]: inactive | Potency [4]: inactive | Potency [6]: inactive | Potency [9]: inactive | Potency [7]: inactive | Potency [8]: inactive

CN(C)CCc1c[nH]c2cccc(OP(=O)(O)O)c12
Potency [1]: inactive | Potency [2]: inactive | Potency [3]: inactive | Potency [4]: inactive | Potency [9]: inactive | Potency [7]: inactive | Potency [8]: inactive

CCc1cc2c(s1)-n1c(C)nnc1CN=C2c1ccccc1Cl
Potency [1]: inactive | Potency [2]: inactive | Potency [3]: inactive | Potency [4]: inactive | Potency [6]: inactive | Potency [9]: inactive | Potency [7]: inactive | Potency [8]: inactive

CCOC(=O)CC(SP(=S)(OC)OC)C(=O)OCC (configuration not stated)
Potency [1]: inactive | Potency [2]: inactive | Potency [3]: inactive | Potency [4]: inactive | Potency [6]: inactive | Potency [9]: inactive | Potency [7]: inactive | Potency [8]: inactive

N#C[C@H]1C[C@H]2C[C@@H]2N1C(=O)[C@@H](N)C12CC3CC(CC(O)(C3)C1)C2
Potency [1]: inactive | Potency [2]: inactive | Potency [4]: inactive

CC(C)(C)NCC(O)c1cc(Cl)c(N)c(C(F)(F)F)c1 (configuration not stated)
Potency [1]: inactive | Potency [2]: inactive | Potency [3]: inactive | Potency [4]: inactive | Potency [6]: inactive | Potency [9]: inactive | Potency [7]: inactive | Potency [8]: inactive

O=c1c(C2CC(c3ccc(-c4ccc(Br)cc4)cc3)Cc3ccccc32)c(O)sc2ccccc12 (configuration not stated)
Potency [1]: inactive | Potency [2]: inactive | Potency [3]: inactive | Potency [4]: inactive | Potency [9]: 11.9 µM (active) | Potency [7]: inactive

CNCC(=O)c1ccc(O)c(O)c1
Potency [1]: inactive | Potency [2]: inactive | Potency [3]: inactive | Potency [4]: inactive | Potency [6]: inactive | Potency [9]: inactive | Potency [7]: inactive | Potency [8]: inactive

CN1CC[C@]23c4c5ccc(O)c4O[C@H]2[C@@H](O)CC[C@H]3[C@H]1C5
Potency [1]: inactive | Potency [2]: inactive | Potency [3]: inactive | Potency [4]: inactive | Potency [6]: inactive | Potency [9]: inactive | Potency [7]: inactive | Potency [8]: inactive
